Hits are enriched below; roughly 19% of the tested compounds scored in any of these assays.
SW480 rerep: inducers of DNA re-replication in SW480 colon cancer cells | SW480 DNA re-replication, Hoechst DNA content imaging, 48 h | Potency, µM (top dose mostly 46.1 µM), inactives show top-dose re-replication activation, most hits filed as activators | hit rate 1.8% among 340,000; further: potency means the concentration at half of the fitted maximal effect; % of control where 0% means no effect; nearly all actives have a fitted effect of over 55% in size
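Compounds, transferred as 23 nL by pin tool, were incubated with cells for 48 hr; DNA content per nucleus was then quantified by Hoechst staining and fluorescence plate imaging.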
BCR signal inh: chronic active BCR signaling inhibition. Potency, µM (top dose mostly 46.1 µM), for inactives: at the top dose activity change, negative = inhibition, hits mostly inhibitors. hit rate 0.05% among 340,000. ABC-DLBCL IkBa-CBG/CBR reporter, luminescence ratio, 4 h; active means well fitted inhibition curve with a large enough effect in the signal ratio, with a control signal flat, not every such curve was filed as active; inconclusive means small, poorly fitted or top-dose-only effect, or effect the other way, or a change in a side signal; the % refers to the signal ratio;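 further: potency means the concentration at half of the fitted maximal effect; plate controls were basal doxycycline-induced cells for no effect and cells given 10 µM MG132 for full effect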
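Cell line TMD8 (human ABC DLBCL), stably expressing tet-inducible CBG68-IkBa fusion and CBR; IMDM/0.5% FBS; cpd up to 46 uM; dox induction, 4 h, 37C/5% CO2; dual luminescence; green/red ratio; MG132 control.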
MCF10A rerep: DNA re-replication induction in MCF 10a cells. MCF 10A DNA re-replication, Hoechst nuclear intensity, 48 h. Potency, µM (highest dose often 46.1 µM), inactives show at the highest dose activity, positive = re-replication, usual class: activators. AID 624296. hit rate 2.9% among 350,000; further: potency means the concentration at half of the fitted maximal effect; % of control where 0% means no effect; nearly all actives have a fitted effect of over 50% in size
DT40 TDP1 CPT: growth inhibition of DT40 Tdp1-/-;hTDP1 cells with camptothecin (screen for TDP1 inhibitors) | hit rate 12% among 420,000 | Potency, µM (titrated, usually from 46.2 µM), for inactives: at the highest dose activity change, negative = growth inhibition, actives largely listed as inhibitors | chicken DT40 Tdp1-/-;hTDP1 cells + 20 nM CPT, ATP luminescence, 48 h; further: potency means the concentration at half of the fitted maximal effect; on the % scale 0 is the no-effect control and ±100 the full control effect; nearly all actives have a fitted effect of over 55% in size
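Chicken DT40 Tdp1-/- cells complemented with human TDP1, 400 cells/well, exposed to compounds plus 20 nM camptothecin for at least 48 h at 37 C; viability read as ATP content by CellTiter-Glo luminescence.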
DT40 TDP1 no CPT: qHTS for Inhibitors of human tyrosyl-DNA phosphodiesterase 1 (TDP1): qHTS in cells in absence of CPT. Potency, µM (doses to about 46.2 µM), for inactives: top-dose activity change, negative = growth inhibition, hits mostly inhibitors. hit rate 15% among 420,000. DT40 Tdp1-/- hTDP1 cells, no CPT, ATP luminescence, 48 h; further: potency means the concentration at half of the fitted maximal effect; on the % scale 0 is the no-effect control and ±100 the full control effect; nearly all actives have a fitted effect of over 55% in size
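No-CPT arm: Tdp1-/-;hTDP1 DT40 cells (400/well) plus compounds, incubated ≥48 hr at 37 °C. Readout CellTiter-Glo luminescence.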
IL1B secr inh: inflammasome signaling inhibition, IL-1 beta readout; THP-1 LPS/ATP IL-1B secretion, AlphaLISA, 16 h; hits give low values; activity change, % at 57.5 µM; hit rate 4.7% among 360,000; AID 743279; in the data active means activity change below about -50%; inconclusive means mostly about -30% to -49%; further: on the % scale 0 is the no-effect control and ±100 the full control effect
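THP-1 cells pretreated 1 hr with compounds (up to 57.5 uM final), then stimulated with LPS (250 ng/mL final) plus ATP (1.25 mM final); secreted IL-1B measured by AlphaLISA after 16 hr, decreased signal indicating inhibition.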
Starred values were filed as active, the others as inactive; u = inconclusive; x = no result shown; [ ] = another dose, or the depositor's remark. Unless noted, the call rests on the fitted dose curve; in most records, active means well fitted curve in the direction sought with a large enough effect; inconclusive means small, poorly fitted or top-dose-only effect, or another doubt; inactive means no such curve, though single readings can be large; an effect the other way counts as inactive or inconclusive.

SMILES	SW480 rerep	BCR signal inh	MCF10A rerep	DT40 TDP1 CPT	DT40 TDP1 no CPT	IL1B secr inh
COc1ccccc1CN1CCCC(C(=O)c2ccccc2OC)C1 (configuration not stated)	1.5%	-1.9%	0.4%	8.2µM*	u	-11.0
Cc1nc2ccccc2c(=O)n1-c1c(Cl)cccc1Cl	x	x	x	23.1µM*	18.4µM*	51.9
Clc1ccc(-c2nc3ccc(Cl)cn3c2CN2CCOCC2)cc1	-4.5%	8.0%	8.6%	u	23.1µM*	-18.0
Cc1ccc2c(c1)CC1(CN2C)C(=O)NC(=O)N(C(C)C)C1=O (configuration not stated)	0.0%	2.8%	u	18.4µM*	u	58.9
C[C@]12CCC3C(CC[C@H]4C[C@@H](O)CC[C@]34C)C1CCC2=O (some centres not stated)	0.5%	-3.5%	u	u	u	37.9
C=CCC1([C@H](C)CCC)C(=O)NC(=O)NC1=O	x	x	x	-20.1%[92.5 µM]	-25.6%[92.5 µM]	x
CC(C)(O)[C@@H]1C2OC(=O)[C@@H]1[C@]1(O)C[C@H]3O[C@]34C(=O)O[C@H]2[C@]14C	x	x	x	u	-6.5%	x
CC(C)CNc1c2c(nc3ccccc13)CCC2	8.4%	2.8%	-10.9%	u	18.4µM*	-60.2*
C=C1C(C)C2C(Cc3ccccc3)NC(=O)C23C(OC(C)=O)C=CC(C)(O)CC(C)CC=CC3C1O (configuration not stated)	3.66µM*	x	u	0.461µM*	0.731µM*	52.7
CCOc1cc2c(cc1OCC)-n1cccc1C(c1ccc(F)c(OC)c1)NC2 (configuration not stated)	0.5%	u	-0.3%	u	u	u
Cc1cc(NC(=O)CCl)no1	u	u	u	13µM*	18.4µM*	-100.3*
O=C(Nc1cc(Cl)cc(Cl)c1)N1Cc2ccccc2-n2nncc2C1	x	x	x	u	u	-19.6
C[C@H](CO)N1C[C@H](C)[C@@H](CN(C)Cc2ccc(-c3ccccc3)cc2)Oc2c(NC(=O)c3ccncc3)cccc2C1=O	17.6%	3.9%	u	16.4µM*	23.1µM*	-21.8
O=C(O)CNCP(=O)(O)O	x	x	x	-4.2%	2.9%	x
CC(=O)O[C@@H]1/C=C/[C@](C)(O)C[C@@H](C)C/C=C/[C@H]2[C@H](O)C(C)=C(C)[C@H]3[C@H](Cc4ccccc4)NC(=O)[C@@]123	18.4µM*	x	u	0.581µM*	0.581µM*	9.5
C[C@H]1C/C=C/[C@H]2[C@H](O)[C@H](C)[C@@](C)(O)[C@H]3[C@H](Cc4ccccc4)NC(=O)[C@]32[C@H](O)/C=C/[C@](C)(O)C1	u	x	u	3.66µM*	8.2µM*	-20.5
COc1ccc(NS(=O)(=O)c2ccc3c(c2)CCCN3C(=O)C2CCC2)cc1OC	x	x	x	2.59µM*	3.66µM*	x
COc1ccc(C(CNC(=O)c2cc(S(=O)(=O)N3CCCCC3)ccc2C)N2CCCC2)cc1 (configuration not stated)	4.6%	x	4.0%	u	u	-8.2
C=C1[C@@H](C)[C@H]2[C@H](Cc3ccccc3)NC(=O)[C@]23OC(=O)/C=C/[C@H](O)CCC[C@@H](C)C/C=C/[C@H]3[C@@H]1O	5.8µM*	u	u	1.84µM*	0.651µM*	35.1
COc1ccc(NC(=O)CCOc2cc(C)ccc2C)cc1S(=O)(=O)N1CCCCC1	0.9%	-3.8%	u	u	20.6µM*	-53.7*
COc1cccc(CNC(=O)CCC(=O)N2C[C@H]3C[C@H](C2)c2cccc(=O)n2C3)c1OC	-8.2%	-22.9%	u	5.5%	5.8%	-1.5
CC1CCCN(CC(=O)N2CCCc3ccccc32)C1 (configuration not stated)	5.2%	1.4%	1.4%	-0.5%	-4.6%	7.8
O=P1(NCCCl)OCCC(OO)N1CCCl (configuration not stated)	x	x	x	-39.9%	-14.1%	x
CCCCn1c(O)c(/C=N/N2CCOCC2)c(=O)[nH]c1=S	-20.7%	2.8%	-2.3%	-6.4%	-3.1%	-11.7
CCOP(=O)(OCC)C(Cc1ccc(OC)c(OC)c1)N=C(c1ccccc1)c1ccccc1 (configuration not stated)	x	x	x	u	u	-11.2
SMILES	SW480 rerep	BCR signal inh	MCF10A rerep	DT40 TDP1 CPT	DT40 TDP1 no CPT	IL1B secr inh
COC(=O)C1=C(c2ccc(F)cc2F)C[C@@H]2CC[C@H]1N2C(=O)N1CCC(C)CC1	16.1%	1.3%	-0.1%	16.4µM*	10.3µM*	8.7
COc1ccc(N2CCN(C(=O)C3CCCN(S(=O)(=O)c4ccc5c(c4)CCCN5C(C)=O)C3)CC2)cc1 (configuration not stated)	x	x	x	4.11µM*	2.31µM*	x
c1cnc(N2CC[C@@]3(CCCNC3)C2)nc1	x	x	x	u	-25.1%	x
Cc1cc(C(=O)OCC(=O)Nc2ccc(F)cc2)c(C)n1C1CC1	-0.3%	-10.0%	2.3%	-0.6%	-10.7%	-6.3
Cc1cc(NC(=O)COC(=O)c2c(C)nn(Cc3ccccc3)c2C)no1	2.9%[9.22 µM]	-22.7%	-0.4%	u	-18.3%	-0.7
CCn1ccnc1CN1CCCC(C(=O)c2cccc(C(F)(F)F)c2)C1 (configuration not stated)	2.0%	7.0%	28.9%	u	25.9µM*	-28.1
COc1ccccc1CN1CCCC(C(=O)c2ccccc2SC)C1 (configuration not stated)	-3.4%	2.3%	-1.9%	13µM*	20.6µM*	-26.6
C[C@H](NC(=O)N1C[C@H]2C[C@@H](C1)c1cccc(=O)n1C2)C(=O)Nc1ccc(F)c(F)c1	6.4%	-1.5%	-25.5%	6.8%	u	19.1
Cc1cccc(-n2c(C)nc3ccccc3c2=O)c1C	1.1%	-1.3%	10.7%	5.8µM*	20.6µM*	5.2
CC(C)NCC(O)c1ccc(C2CCCC2)cc1 (configuration not stated)	-22.7%	-2.1%	12.5%	16.4µM*	16.4µM*	u

From PubChem
